# Source: PubChem BioAssay
# Values without a mark were called inactive. Active and inactive are the calls of the source. No stated cut-off is given here; in the data, active means inhibition above about 33%; inactive means the rest.
# Experiment: VP16 transactivation reporter inhibitors, counter-screen for LRH-1 inverse agonist project, cell-based, luminescence, high throughput (AID 651615)
# Conditions: Gal4-VP16 luciferase reporter cells, at 3.6 µM, active compounds read high
row,Compound,inhibition
1,c1ccc(C2=Nn3c(nnc3-c3n[nH]c4c3CCC4)SC2)cc1,-147%
2,Cc1cccc(NC(=O)COC(=O)c2cccs2)c1C,9.54%
3,CC(=O)N1CCN(c2ccc(NCc3ccc(C)cc3)cc2)CC1,1.11%
4,Cn1c(=O)n(C)c2cc(NC(=O)CCl)ccc21,-101%
5,COc1cccc(C(C)(O)c2nc(-c3cccc(C#N)c3)cs2)c1 (stereo unspecified),22.6%
6,O=[N+]([O-])c1cccc(-c2ccc3nnc(SCc4cccnc4)n3n2)c1,19.4%
7,c1csc(CCNc2ncnc3sc4c(c23)CCC4)c1,48.9% (active)
8,Cc1ccccc1OCC(=O)N/N=C/c1ccc([N+](=O)[O-])o1,9.63%
9,O=C(Nc1nc2ccc(F)cc2s1)c1ccc([N+](=O)[O-])o1,-93.2%
10,CCC(=O)N1CCN(c2ccc(NC(=O)c3ccc([N+](=O)[O-])o3)cc2Cl)CC1,-21.9%
11,Cc1sc(NC(=S)NC(=O)CCc2ccccc2)c(C(N)=O)c1C,11.8%
12,Cc1cc(C)n(-c2nc(Nc3ccccc3C(F)(F)F)nc(-n3nc(C)cc3C)n2)n1,-0.49%
13,O=C(Nc1ccc(N2CCN(C(=O)c3ccccc3)CC2)cc1)c1ccc([N+](=O)[O-])o1,-9.49%
14,O=[N+]([O-])c1ccc(/C=N/n2c(CO)nc3ccccc32)s1,2.51%
15,CC(C)c1cc(NC(=O)CCl)on1,-11.4%
16,COc1ccc(N2CC(C(=O)N/N=C/c3ccc(C)cc3)CC2=O)cc1 (stereo unspecified),19.5%
